Data reported in PubChem BioAssay (NCI).
The panel holds about 83,000 compounds, 20% with a hit somewhere; the sample as a whole holds those more often.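 Percent growth is the endpoint: 0 to 100 indicates growth inhibition (40 means 60% inhibition), 0 means no net growth, and negative values indicate cell death.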 Values without a mark were called inactive. Activity calls are given as the source filed them. How the source made its calls: active means growth percent below 10; inactive means the rest.

Columns and labels:
Experiment in all cases: NCI-60 one-dose screen, 48 h (100 = growth as untreated, 0 = no growth, -100 = all killed)
Details in all cases: 10 µM unless noted
NCI-H23 lung = test system: NCI-H23 lung
NCI-H322M lung = test system: NCI-H322M lung
HOP-62 NSCLC = test system: HOP-62 NSCLC
NCI-H460 lung = test system: NCI-H460 lung
HOP-92 NSCLC = test system: HOP-92 NSCLC
NCI-H522 lung = test system: NCI-H522 lung
A549/ATCC NSCLC = test system: A549/ATCC NSCLC
786-0 renal = test system: 786-0 renal
COLO 205 colon = test system: COLO 205 colon
DU-145 prostate = test system: DU-145 prostate
K-562 leukemia = test system: K-562 leukemia
MALME-3M melanoma = test system: MALME-3M melanoma
MDA-MB-231 breast = test system: MDA-MB-231 breast
RXF 393 renal = test system: RXF 393 renal
SF-268 CNS = test system: SF-268 CNS
SF-295 CNS = test system: SF-295 CNS
SF-539 CNS = test system: SF-539 CNS
UACC-257 melanoma = test system: UACC-257 melanoma
M14 melanoma = test system: M14 melanoma
HCT-15 colon = test system: HCT-15 colon

Row | Structure (SMILES) | growth (NCI-H23 lung) | growth (NCI-H322M lung) | growth (HOP-62 NSCLC) | growth (NCI-H460 lung) | growth (HOP-92 NSCLC) | growth (NCI-H522 lung) | growth (A549/ATCC NSCLC) | growth (786-0 renal) | growth (COLO 205 colon) | growth (DU-145 prostate) | growth (K-562 leukemia) | growth (MALME-3M melanoma) | growth (MDA-MB-231 breast) | growth (RXF 393 renal) | growth (SF-268 CNS) | growth (SF-295 CNS) | growth (SF-539 CNS) | growth (UACC-257 melanoma) | growth (M14 melanoma) | growth (HCT-15 colon)
1 | Nc1ccn(C2O[C@H](CO)[C@@H](O)[C@H]2O)c(=O)n1 (stereo not given in full) | 71.8% | 114% | 65% | 59.8% | 73.2% | 71.2% | 46.6% | 95.2% | 110% | 94.4% | 74.3% | 109% | 82.8% | 50.1% | 86.2% | 58.5% | 73.1% | 90.1% | 107% | 
2 | CCOC(=O)c1ccc2[nH]c(-c3ccccc3)cc(=O)c2c1 | 99.7% | 98.2% | 106% | 101% | 92.5% | 101% | 95.7% | 104% | 109% | 103% | 97.2% | 104% | 94.5% | 103% | 103% | 106% | 97.2% | 98.7% | 98.9% | 92.8%
3 | O=C(Nc1ccccc1O)c1ccc(-c2ccc(Cl)cc2Cl)o1 | 85% | 101% | 93.7% | 98.2% | 80.4% | 91.4% | 102% | 88.2% | 90.7% | 91% | 47.1% | 71.4% | 80.4% | 79.7% | 77.1% | 68.4% | 115% | 106% | 90% | 95.9%
4 | O=C(CN1C(=O)/C(=C\c2ccc(Cl)cc2)SC1=S)Nc1ncc(Cc2ccc(Cl)cc2)s1 | 100% | 107% | 105% | 100% | 101% | 89.5% | 108% | 106% | 110% | 106% | 105% | 99.4% | 104% | 110% | 97.4% | 101% | 94.3% | 104% | 102% | 103%
5 | C1CCN(c2nc(N3CCCCC3)nc(N3CCOCC3)n2)CC1 | 95.7% | 105% | 94.3% | 109% | 112% | 78% | 87% | 97.3% | 107% | 119% | 101% | 100% | 93.9% | 107% | 105% | 111% | 113% | 97.1% | 113% | 
6 | Cc1ccc(Cn2c(N3CCC(C(=O)NCc4cccs4)CC3)nc3ccccc32)cc1 | 85.2% | 114% | 85% | 82.5% | 73.9% | 107% | 95% | 89.1% | 96.9% | 72.8% | -42.9% (active) | 63.6% | 71.3% | 80.7% | 72.3% | 97% | 88% | 119% | 31.5% | 
7 | COc1ccc(Nc2cc(C)nc(NCc3ccccc3)n2)cc1 | 56% | 61.9% | 38.5% | 11.9% | 21.6% | 19.9% | 7.95% (active) | 34.1% | 3.51% (active) | 45.4% | 5.22% (active) | 13.6% | -18.1% (active) | -16.2% (active) | 47.8% | -30.7% (active) | 47.5% | 46.8% | 8.52% (active) | 
8 | CC(=O)c1ccc(Cc2ccc(C(C)=O)s2)s1 | 103% | 92.1% | 104% | 94.3% | 102% | 95.8% | 105% | 102% | 119% | 113% | 94.1% | 106% | 99.8% | 104% | 101% | 114% | 94.1% | 111% | 107% | 
